The full list was thinned out, with hits kept by preference.
Tg IFNy HTS = blocks Toxoplasma gondii growth in the presence of IFN-gamma; Toxoplasma gondii growth in IFN-gamma-treated host cells; stronger effect = lower value; activity change, negative = inhibition, % (no concentration beside the values); actives 3.8% (n = 69,000); AID 1259416; in the data active means activity change below about -70%, passing the limit was not always enough;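 further: host cells are HeLa cells infected with Toxoplasma gondii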
Active calls of the source: *.

SMILES	Tg IFNy HTS
O=C(CCCn1cccn1)N1CCOC(c2ccc(Cl)cc2)C1 (centres undefined)	-26.2
Cc1cnn(Cc2nc(-c3ccc(NC(=O)c4c(F)cccc4Cl)cc3)oc2C)c1	-53.7
Cc1ccc(-c2csnn2)cc1NC(=O)Cc1csc(-c2ccccc2)n1	32.0
Cc1ccc(Nc2nc(C(=O)N(C)Cc3ccccc3)nc3ccccc23)cc1	-77.2*
O=S(=O)(NCCc1csc(-c2ccc(Cl)cc2)n1)c1ccc(F)cc1F	-11.4
O=C(CC1Nc2c3ccccc3nc(=S)n2C1=O)NCCc1ccc(Cl)cc1 (centres undefined)	-7.6
CC(C)(C)c1cc(/C=C(\C#N)C(N)=S)cc(C(C)(C)C)c1O	-73.5*
O=c1ccc2c(n1Cc1cccnc1)CCN(Cc1ccco1)CC2	0.4
CC1CN(c2ncc(C(=O)OCc3ccccc3)c(C(F)(F)F)n2)CC(C)O1 (centres undefined)	-116.0*
Cc1nnsc1-c1noc(CS(=O)(=O)c2ccc(Cl)cc2)n1	40.2
CCN1C(=O)N(CCCc2cccnc2)C(=O)C12CCN(CCC1=C(C)CCCC1(C)C)CC2	7.5
Cc1cc(F)c(Nc2ncnc3cc(OCc4ccccc4)ccc23)cc1O	-77.0*
C[C@@H]1CCCCO[C@@H](CN(C)Cc2ccncc2)[C@@H](C)CN([C@@H](C)CO)C(=O)c2cc(NS(=O)(=O)c3ccc(Cl)cc3)ccc2O1	50.4
Cc1nc(Cn2cnc(-c3nc(C(=O)NCc4ccc(F)cc4F)c4ccccn34)c2)cs1	-57.3
COCCN(CCOC)C(=O)CN1CCN(C)CC1	-2.1
Cc1ccccc1Nc1nnc(-c2ccccc2)c(-c2ccccc2)n1	14.6
O=S(=O)(c1cccc2nsnc12)N1CCC2(CCNCC2)C1	-1.2
CCN1c2ccccc2-n2cccc2C12CCN(C(=O)Nc1ccccc1C)CC2	-82.2*
COC(=O)c1c(NCc2ccc(F)cc2)c2cccc(Cl)c2[nH]c1=O	-87.7*
COc1ccc(CCNC(=O)C2CCCN2C(=O)Nc2ccc(C)cc2)cc1OC (centres undefined)	22.7
COc1ccc(-c2ccc([C@H]3[C@@H](C#N)N(C(=O)NC(C)C)[C@H]3CO)cc2)cc1	-75.7*
CCc1ccc(-c2cc3c(=O)n(Cc4nc(-c5ccc(OC)cc5)oc4C)ccn3n2)cc1	51.0
CC1=C(C(=O)Nc2ccc(Cl)c(Cl)c2)C2(CCN(Cc3ccccc3)CC2)OC1=O	-92.5*
Cc1cnc2c(C(=O)N3CCN(Cc4csc(C)n4)CC3)cnn2c1	-7.9
FC(F)(F)c1cc(N2CCc3ccccc3C2)c2cccc(Cl)c2n1	-32.9
SMILES	Tg IFNy HTS
CCCc1nc(C(=O)N2CCN(S(=O)(=O)CC)CC2)cs1	35.6
C=C(C)[C@@H]1CC[C@]2(CO)CC[C@]3(C)[C@H](CC[C@@H]4[C@@]5(C)CC[C@H](O)C(C)(C)[C@@H]5CC[C@]43C)[C@@H]12	2.6
O=C(c1cccc(F)c1)N1CCN(S(=O)(=O)c2cc3c4c(c2)CCN4C(=O)CC3)CC1	32.3
CC(C)n1cnc2c(-c3ccccc3)nc(C3CCN(S(C)(=O)=O)CC3)cc21	-11.1
CC1=C(C(=O)Nc2ccc(Cl)cc2)C2(CCN(Cc3ccccc3)CC2)OC1=O	-30.4
Cc1ccc(CN2CCc3ncc(CNc4ccccn4)n3CC2)o1	39.7
c1cc2c(cc1-c1csc(-c3ccc4c(c3)OCCO4)n1)OCCO2	57.7
Cc1cc2oc(=O)cc(C)c2cc1NC(=O)c1cnc(CN2CCCC2)s1	8.5
Cc1cccc(CN2CCC3(CC(C(=O)NCc4ccco4)=NO3)C2)c1 (centres undefined)	-15.7
O=c1[nH]n(CCO)c(=O)c2cccnc12	76.8
CCN1c2cc(C)ccc2-n2cccc2C12CCN(C(=O)NCc1ccccc1)CC2	59.8
O=C(O)CS(=O)(=O)Cc1ccccc1	-0.8
CC(C)N(C)[C@@H]1c2ccccc2[C@H]2CN(C(=O)c3cnccn3)C[C@H]21	-4.9
Cc1oc(-c2ccc(C(=O)NC3CCCC3)cc2)nc1CN1CCc2ccccc21	-12.3
COc1ccc(CC2(CO)CCN(c3ncnc4c3CCC4)CC2)cc1	-49.9
O=C(Nc1ccc(-c2nc(-c3ccccc3)co2)cc1)Nc1ccccc1Cl	38.0
COC1C(O)C(CO)OC1n1cnc2c(NC3CCCCC3)ncnc21 (centres undefined)	12.2
Cc1ccc(NC2=CC(=O)c3sc(C)nc3C2=O)cc1	-75.6*
CCN(CC)Cc1cc(=O)n2c(n1)CN(S(=O)(=O)C1CC1)CCC2	43.7
c1csc(-c2cncc(-c3nnc(-c4cccc5ccccc45)o3)c2)c1	-101.6*
O=C(O)c1cc(-c2ccc3c(c2)OCO3)nc2ccc(Br)cc12	8.4
c1ccc2c(c1)CCCc1cc(NCCN3CCOCC3)nnc1-2	16.6
Cc1cc(C)n(CCCN(C)C(=O)C2CCCN(CC(N)=O)C2)n1 (centres undefined)	-0.4
COc1ccc(S(=O)(=O)Nc2cncc(C(=O)Nc3ccc(C)cc3)c2)cc1OC	31.2
COc1ccc(-c2ccc(NC(=O)c3cccnc3)c(C)c2)c(OC)c1OC	-22.7
SMILES	Tg IFNy HTS
COC(=O)c1cc2n(n1)CCCN(C(=O)C/C=C/c1ccccc1)C2	30.8
CCc1ccc(CN(C)c2nc(-c3ccncc3)nc3c2CNC3)nc1	-8.3
c1cc(-c2cnn3cc(-c4ccc(OCCN5CCCCC5)cc4)cnc23)ccn1	-75.4*
CSC1SCC2C(=O)N(C)C(C(C)C)C(=O)OCC(NC(=O)c3cnc4ccccc4n3)C(=O)NC(C)C(=O)N(C)C1C(=O)N(C)C(C(C)C)C(=O)OCC(NC(=O)c1cnc3ccccc3n1)C(=O)NC(C)C(=O)N2C (centres undefined)	-76.6*
O=C1CCCCCN1CCC(=O)N1CCC(CO)(Cc2ccccc2)CC1	28.7
COc1ccc(-c2ccccc2)cc1-n1ccnc1-c1cnc[nH]1	-81.6*
Cc1nc(N)nc(C)c1CCC(=O)Nc1ccc2c(c1)CN(Cc1ccccc1)C2	-1.3
Cc1nc(C2COCCN2C(=O)COc2ccccc2C)cs1 (centres undefined)	6.2
O=C(Cn1ncc2c(N3CCCC3)ncnc21)Nc1ccc(F)cc1F	54.8
CC(C)CN1C(=O)CCc2cc(NS(=O)(=O)c3ccccc3Cl)ccc21	9.0
O=C(c1ccc2[nH]c3c(c2c1)CCCC3)N1Cc2cnn(CCO)c2C1	22.2
Cc1cnn(Cc2nc(-c3ccc(NC(=O)c4ccc(Br)o4)cc3)oc2C)c1	-33.1
Cc1ccc(/C=C2\CNC/C(=C\c3ccc(C)cc3)C2=O)cc1	-85.9*
Nc1n[nH]c(-c2ccc(-c3nc(N)n[nH]3)cc2)n1	-52.6
COc1cc(C(=O)N(C)CCOc2ccccc2OC)c2ccccc2n1	-93.2*
c1csc(-c2noc(COc3cccc4ccc(N5CCOCC5)nc34)n2)c1	-9.4
Cc1ccc(-c2nc(CSc3nc4c(=O)[nH]cnc4n3-c3ccccc3)c(C)o2)cc1	-104.5*
O=C(Nc1ccccc1)OCCCCCOC(=O)Nc1ccccc1	-18.5
NC(=O)C1(Cc2ccc(-c3cccs3)cc2)CN(C(=O)c2ccccc2)CCO1 (centres undefined)	-9.3
COc1ccccc1CNC(=O)CCC1N=C2c3ccccc3N=C(SCc3cc(=O)n4ccccc4n3)N2C1=O (centres undefined)	15.4

High-throughput results: PubChem, Broad Institute
